The text below walks through data of ChEMBL document CHEMBL4513216, “Probing the Open Global Health Chemical Diversity Library for Multistage-Active Starting Points for Next-Generation Antimalarials” (ACS Infect Dis, 2020).

Molecules are shown by their SMILES. About 8,600 (12%) of roughly 69,000 compounds showed an effect of 50% or more. The sample as a whole holds a higher share of strong results than the screen did.

In this experiment the test system is Plasmodium berghei. Description: Screen against P. berghei liver stage (PbLuc), transformed with Luciferase, at 10uM. It is filed as functional, HepG2. The conditions noted are these: tested at 10 uM.
Regarding `Cc1[nH]ccc1C(=O)N1C[C@@H]2CC[C@H]1CN(S(=O)(=O)N(C)C)C2`, the INHIBITION is on record as 21.5%.
Under `CC(C)C(=O)N1CCCC([C@@H]2C[C@H](C(F)F)n3ncnc3N2)C1` (some centres not stated) stands 5.295%; under `O=C1[C@H]2CN(Cc3nccs3)C[C@H]2CN1c1ccsc1`, 32.4%.
Then `CCCc1nc(NCCCn2ccnc2)c2c(n1)c(C)nn2CC`, with 17.7%; and `CCc1cnc(CN(C)C2CCN(CC(=O)Nc3nccs3)C2)o1` (configuration not stated), with 52.3%.
`COCCN1CCC(CNC(=O)c2cc(Cl)c[nH]2)CC1`: the INHIBITION was 72.3%.
Under `COC(=O)CC1CN(Cc2c(Cl)ccc3cccnc23)CCO1` (configuration not stated) stands -14.2%.
Then `CN1CC(C(=O)NCCc2ccc(F)c(Br)c2)CC1=O` (configuration not stated), with -50.6%; and `Cc1ccc(C(=O)N(C)CCOc2ccccc2F)c(=O)[nH]1`, with -10.3%; and `COc1cccc(CNCc2c(C(C)C)nn(C)c2N(C)C)c1`, with 12.22%.
Then `COCc1cnc2n1CCN(C(=O)C1=CCCCC1)C2C` (configuration not stated), with 14.2%.
Turning to `COc1cc(N2C[C@@H]3COC[C@]3(COc3ncccc3F)C2)ncn1`, the INHIBITION is recorded as 73%.
As for `O=C1CC2(CCCCN2C(=O)c2ccccc2)CN1CC1CC1` (configuration not stated), the INHIBITION amounted to 29.7%.
Then `COCC(=O)N1CC[C@H]2N(C)CC[C@@]2(C(=O)Nc2ccccc2)CC1`, with 3.25%; and `CCCn1c(C)c(CC(=O)NC(C)CO)c2c1CC(C)(C)CC2=O` (configuration not stated), with 18.6%.
Then `O=C(c1ccccc1)N1CC[C@H]2C[C@H](c3nnc(C4CC4)o3)O[C@@H]2C1`, with 38.5%; and `Cc1nn(C)c(N(C)C)c1CNCc1cccc(Br)c1`, with -22.1%; and `COc1c(C2CCCN2C(=O)c2ccc(N(C)C)nn2)c(C)nn1C` (configuration not stated), with -57.4%.
Under `CC(C)N1CCC2(CC1)CC(=O)N(Cc1cc(F)cc(F)c1)C2` stands 35.1%; under `COc1cnc(CSc2nnc(C)s2)cc1OCC(N)=O`, 34.2%; under `CCCn1nc(C)c(C(=O)N(C)[C@@H]2CC[C@@H](OC)[C@@H]2O)c1C`, 40.65%.
For the compound `CCc1cnc(N)nc1NC(C)c1ccc(C)c(C)c1` (configuration not stated), the INHIBITION amounted to 88.2%.
Then `CC(C)N1CCOCC2(CCCN(C(=O)c3cncn3C)C2)C1` (configuration not stated), with 76.3%; and `COc1ccc(C(=O)NCC(c2cccn2C)N2CCN(C)CC2)cc1` (configuration not stated), with 6.83%; and `CCOc1cncc(N2CCN(c3ccccc3F)CC2)n1`, with 3.77%.
Then `O=C(c1cccc(-n2cccn2)c1)N1CCCOC(Cn2cccn2)C1` (configuration not stated), with 0.891%; and `CC(C)NC(=O)COc1cccc(-c2nc(C(C)C)no2)c1`, with 26.8%; and `c1cncc(-c2noc(CN3CCOC(Cn4cccn4)C3)n2)c1` (configuration not stated), with 16.1%.
Then `CCCC(=O)N1CCC(Cc2ccccc2-c2ccccc2)(C(N)=O)C1` (configuration not stated), with -31%; and `O=C(c1ccccc1)N1CCC[C@]2(C[C@@H](Oc3ncccc3F)CO2)C1`, with 5.96%; and `Cc1cc(CNCc2c(C)n(CC(C)C)c3ccccc23)[nH]n1`, with 27.4%.
Turning to `CCOCc1cc(CNC2CCCc3c2cnn3CC)ccc1OC` (configuration not stated), the INHIBITION was 33.8%.
Under `COc1ccc(-c2nnc(SC(C)C(=O)NC(C)(C)C)[nH]2)c(OC)c1` (configuration not stated) stands 82.5%.
Then `O=C(CCOc1cccc(Cl)c1)N1CCN(c2cnccn2)CC1`, with -8.11%; and `CCN(Cc1ccncc1)C1CCN(c2ccccc2)C1=O` (configuration not stated), with -13.1%; and `Cc1noc(C)c1CN1CCC(c2nc3cc(Cl)ccc3o2)CC1`, with 72.3%.
Under `CCOCC(O)CN1CCN(C(=O)c2cccc(OC)c2)CC1` (configuration not stated) stands -33.7%; under `CCN(Cc1ccccc1Cl)Cn1nc(C)c2c(C)onc2c1=O`, 40.2%.
On to `Cc1nc(CN2C(=O)CC[C@@H]3[C@H]2CCN3C2CCOCC2)cs1`, for which the INHIBITION came out at 50%.
Then `CC(=O)N1CCN(C(=O)Cc2cnc(-c3c(Cl)cccc3Cl)s2)CC1`, with 13.8%.
Consider `CNC(=O)CN1CCC(CN(C)CCSc2ccccc2)CC1`, for which the INHIBITION came out at -70.7%.
For `CNC(=O)c1cc2c(nc1NCC(C)C)CCN(CC1CC1)CC2`, the INHIBITION is listed as 86.7%.
Under `Cc1ccc(=O)n(CC2(O)CCN(Cc3ccoc3)CC2)n1` stands -59.9%.
Then `CCc1nnc2n1CCN(C(=O)c1cnn(C)c1C1CC1)C2`, with 53.9%.
Under `Cc1nc(C)n(CC2CCCN2CC(=O)NCCc2ccccc2)n1` (configuration not stated) stands 9.54%; under `CC(Cn1cccn1)NCc1csc2c1CCCC2` (configuration not stated), 46.6%.
On to `CCc1cccc(OC2CN(C(=O)[C@@H](N)CCSC)C2)c1`, for which the INHIBITION was 23.9%.
Consider `COc1ccc(CNC(=O)N2CCOCC2C2CC2)c(C)c1` (configuration not stated), for which the INHIBITION is listed as 17.4%.
In the case of `CCC[C@H]1CN(S(=O)(=O)c2ccc(-c3c(C)noc3C)s2)C[C@@H]1N`, the INHIBITION is 72.6%.
Then `Cc1ccc(C(CNC(=O)c2cc(=O)c3ccccc3[nH]2)N(C)C)cc1` (configuration not stated), with -5.22%; and `Cc1cc(C(F)(F)F)nn1CC(C)C(=O)Nc1cccnc1` (configuration not stated), with 15.1%.
Under `Oc1cc(CNCCN2CCCCC2)nc2c(F)cccc12` stands 13.7%.
